Measurements published in the supplement of paper PMC3334620.
Whole data set: some 33,000 sequences, median “E-score (-0.5 to 0.5)” near -0.016, cut for the highest 2% near 0.32. This excerpt belongs to a sample that is enriched for the highest values.

The sequences below were run against T1, Stp1 (UniProt B3LFK1) (assay: PBM E-score (8-mer binding enrichment) (E-score (-0.5 to 0.5)); higher = stronger / more preferred TF binding). Details: protein concentration: 200 nM; construct: GST-full length.
T1 sequence: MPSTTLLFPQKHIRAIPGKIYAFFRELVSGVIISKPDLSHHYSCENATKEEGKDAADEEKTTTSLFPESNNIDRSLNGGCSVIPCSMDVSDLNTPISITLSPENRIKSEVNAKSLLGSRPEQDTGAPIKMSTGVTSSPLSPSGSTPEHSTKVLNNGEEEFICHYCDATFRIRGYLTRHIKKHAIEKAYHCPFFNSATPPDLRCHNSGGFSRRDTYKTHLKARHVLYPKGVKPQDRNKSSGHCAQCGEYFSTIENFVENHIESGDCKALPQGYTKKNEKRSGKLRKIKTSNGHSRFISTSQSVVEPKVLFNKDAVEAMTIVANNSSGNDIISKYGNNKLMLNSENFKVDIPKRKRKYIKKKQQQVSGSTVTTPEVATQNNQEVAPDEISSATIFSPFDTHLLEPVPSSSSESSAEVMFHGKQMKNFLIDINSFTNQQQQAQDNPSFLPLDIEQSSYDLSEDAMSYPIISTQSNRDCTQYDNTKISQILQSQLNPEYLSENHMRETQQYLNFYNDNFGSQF
In short: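 PURExpress in vitro transcription/translation supplied GST-tagged yeast transcription factors, either full-length or DNA-binding domain. Applied at about 100-200 nM to universal all-10-mer Agilent arrays double-stranded by primer extension, the bound protein was detected with fluorescent anti-GST. E-scores, modified Wilcoxon-Mann-Whitney statistics, were given by the Universal PBM Analysis Suite to ungapped eight-base words pooled with their reverse complements after masliner normalisation.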

| Sequence | PBM E-score |
| --- | --- |
| ATGCCGGG | -0.0642 |
| GACGGCCC | 0.069 |
| TCGGCGCA | 0.243 |
| CACGCTAC | -0.0658 |
| CCACGCCC | -0.188 |
| CATGCGGG | 0.0548 |
| GCAGACCC | -0.107 |
| ACTACGGG | -0.222 |
| AAGCCGAA | 0.116 |
| AGCTAACC | -0.159 |
| GCAACAGC | 0.0755 |
| GACTGCTC | -0.287 |
| TCGTACAA | 0.157 |
| TACAGAAA | 0.212 |
| CACGCGGA | 0.294 |
| AGAGTATG | -0.303 |
| GGATTGAA | -0.0161 |
| CCTAACAG | 0.121 |
| CCAGAGAG | -0.245 |
| AACTTGGA | 0.0205 |
| CCGGCGAC | -0.167 |
| ATCGCCGC | 0.45 |
| ATTCTAAG | 0.126 |
| CGGCAGCA | 0.333 |

| Sequence | PBM E-score |
| --- | --- |
| ACGCGGAC | 0.0606 |
| AGGCGTCG | 0.253 |
| CTCCGCGC | 0.227 |
| ACGGTCTC | -0.041 |
| CAGTCTCC | -0.209 |
| GATACGAC | 0.0153 |
| CCGTTCTA | 0.237 |
| GACACGGA | 0.315 |
| GCCGTCGC | 0.351 |
| CGCGAGGC | 0.421 |
| AAAAACGC | 0.125 |
| CGCGGAAC | 0.383 |
| AGGCATCC | -0.0829 |
| ACCGTACC | -0.0289 |
| ACGTGCGC | 0.165 |
| ATCTTTAG | 0.0678 |
| CCACCCGG | -0.218 |
| AGTGCAGG | -0.0709 |
| CAACACGA | 0.0474 |
| GCAAGGCC | 0.151 |
| CTCGTGCC | 0.294 |
| AAGACGGT | -0.169 |
| CGGACGTC | -0.00174 |
| CCTCTCTC | -0.339 |

| Sequence | PBM E-score |
| --- | --- |
| AAGGCACC | 0.402 |
| AGCCGCTC | 0.337 |
| CGATGCCG | 0.415 |
| AGGCGGCG | 0.391 |
| GACGTGCC | 0.238 |
| CTGGGGGA | -0.35 |
| GAATAGTC | -0.205 |
| AGAGGCGA | 0.135 |
| CCGAGGCC | -0.22 |
| GCGGCCGC | 0.373 |
| CGCGCGAA | 0.129 |
| AAGCGAGC | 0.0162 |
| GAGGCACA | 0.332 |
| GGGCAGAA | 0.0536 |
| ACGCGGCA | 0.479 |
| CAGGGCAA | 0.0617 |
| AACGGCAA | 0.432 |
| ATCCTAGC | -0.102 |
| GCCGCACA | 0.452 |
| CGCCCGTA | -0.183 |
| CCAACATC | -0.127 |
| ACCTCGTA | -0.0684 |
| GCCGTGTA | 0.473 |
| ATCTTCAT | -0.0473 |

| Sequence | PBM E-score |
| --- | --- |
| AGAAAGGC | 0.206 |
| AGCCATCC | 0.0193 |
| CGGCATTC | 0.441 |
| CAAACGGA | 0.236 |
| ACCGTGCT | -0.133 |
| CGTCACGA | 0.0354 |
| GAGAGCCC | -0.302 |
| CTACCTCA | -0.152 |
| AACTATCG | -0.203 |
| GCAGTGCC | 0.253 |
| CGGCGGAA | 0.328 |
| AGCGGAAA | 0.0606 |
| AAAGTCGA | -0.15 |
| ACGGCCAC | 0.3 |
| CTATGCTA | -0.0393 |
| CACCGTGA | -0.114 |
| ACTAAGGA | -0.105 |
| CAAACTAG | -0.107 |
| CACGCGCC | 0.291 |
| ACGTTCCG | -0.106 |
| CCCGGCGG | -0.317 |
| GCTACACC | -0.0559 |
